In PubChem BioAssay (Tox21) one finds Potency, outcome and max activation data, which are given here for 9 compounds.

Assay [1] addresses Thyrotropin-releasing hormone receptor (Homo sapiens) (UniProt P34981). Put plainly: qHTS assay to identify small molecule agonists of the thyrotropin-releasing hormone receptor (TRHR) signaling pathway (AID 1346891; calls by dose curve;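 further: HEK293 cells expressing TRHR with calcium dye readout; series mostly up to about 58 µM; on the % scale 0 is the no-effect control and ±100 the full control effect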). The procedure, abridged:
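Overnight-plated (18 h, 37 °C, 5% CO2) TRHR-Hek293 cells; 2 h calcium dye at 37 °C; compound in DMSO; 3-min kinetic fluorescence read.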
In general terms: In qHTS, concentration-response curves come from the screen itself.

The nature of assay [2]: Human pregnane X receptor (PXR) small molecule agonists, qHTS cell viability counter screen (AID 1346977). Further: nearly all actives have a fitted effect of over 50% in size. Further: potency means the concentration at half of the fitted maximal effect. The method in brief: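 After a 5hr pre-incubation, PXR-Luc HepG2 cells received compounds plus positive control in DMSO and were kept 24hr at 37C. Cell viability was quantified by fluorescence from CellTiter-Fluor added for the final hour.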
Assay [3] is described as follows: Caspase-3/7 induction in CHO-K1 cells by small molecules, qHTS assay (AID 1346980). Further: on the % scale 0 is the no-effect control and ±100 the full control effect; nearly all actives have a fitted effect of over 15% in size. The method in brief:
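Wild-type cells were seeded at 1,500 per well and settled 5 hr at 37 C, 5% CO2, then exposed to DMSO-dissolved compounds for 17 hr. Caspase-Glo 3/7 reagent was added, and luminescence was read after 30min at room temperature.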

Assay [4] is described as follows: Caspase-3/7 induction in HepG2 cells by small molecules, qHTS cell viability counter screen (AID 1346981). Further: series mostly up to about 92 µM; on the % scale 0 is the no-effect control and ±100 the full control effect; nearly all actives have a fitted effect of over 30% in size. The procedure, abridged:
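Wild-type HepG2 cells, 2,000/well, settled 5 hr at 37 C, 5% CO2 before compound addition. Viability read by CellTiter-Fluor fluorescence, reagent added after 16 hr compound exposure, then 1 hr at 37C, in the same wells as the caspase read.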

Assay [5] has as its target Nuclear receptor subfamily 1 group I member 2 (Homo sapiens) (UniProt O75469). Put plainly: Human pregnane X receptor (PXR) small molecule agonists, qHTS assay (AID 1346982). Further: nearly all actives have a fitted effect of over 35% in size. Further: potency means the concentration at half of the fitted maximal effect. On activation: on the % scale 0 is the no-effect control and ±100 the full control effect. The method in brief: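 PXR-Luc HepG2 reporter cells (CYP3A4-driven luciferase) in 5% charcoal-stripped FBS medium, plated 5 h before compound addition, then treated 24 h at 37C. Luciferase read by ONE-Glo luminescence after 30 min at room temperature.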

The target in assay [6] is Cytochrome P450 2C9 (Homo sapiens) (UniProt P11712). Kind of assay: Cytochrome P450 Family 2 Subfamily C Member 9 (CYP2C9) small molecule antagonists: luciferase reporter qHTS assay (AID 1671198). Further: nearly all actives have a fitted effect of over 50% in size. Further: potency means the concentration at half of the fitted maximal effect. The procedure, abridged:
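CYP2C9 activity was measured with a P450-Glo proluciferin substrate. Enzyme–substrate mix was held with compound for 10 min at room temperature, then NADPH regeneration solution was added for 1 h at 37C. Luciferin product was read as luminescence.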
On the technique in general: Reporter assays use an easily measured gene product as a stand-in for the process of interest.

The target of assay [7] is Cytochrome P450 1A2 (Homo sapiens) (UniProt P05177). Put plainly: Cytochrome P450 Family 1 Subfamily A Member 2 (CYP1A2) small molecule antagonists: luciferase reporter qHTS assay (AID 1671199). Further: nearly all actives have a fitted effect of over 50% in size. Further: potency means the concentration at half of the fitted maximal effect. The procedure, abridged:
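P450-Glo CYP1A2 enzyme–proluciferin substrate mix with compound 10 min at room temperature, then NADPH regeneration 1 h at room temperature. Luciferin detection reagent added, luminescence read after 20 min; furafylline positive control.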

Assay [8] can be described thus: Caspase-3/7 induction in CHO-K1 cells by small molecules, qHTS cell viability counter screen (AID 1346979). Further: nearly all actives have a fitted effect of over 35% in size. Further: potency means the concentration at half of the fitted maximal effect. The procedure, abridged: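 Multiplexed with Caspase-Glo 3/7 in CHO-K1 cells, this counter screen added CellTiter-Fluor after 16hr of compound exposure and recorded fluorescence 1hr later.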
The target of assay [9] is Cytochrome P450 2D6 (Homo sapiens) (UniProt P10635). Kind of assay: Cytochrome P450 Family 2 Subfamily D Member 6 (CYP2D6) small molecule antagonists: luciferase reporter qHTS assay (AID 1671196). Further: nearly all actives have a fitted effect of over 50% in size. Further: potency means the concentration at half of the fitted maximal effect. The method in brief:
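Cell-free P450-Glo system: CYP2D6 with proluciferin substrate was pre-incubated with compound for 10 min, then reacted with NADPH regeneration for 1 h at room temperature. Luciferin product was detected after 20 min, and data were reported as relative luminescence units.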

In assay [10] the target is Cytochrome P450 2C19 (Homo sapiens) (UniProt P33261). Put plainly: Cytochrome P450 Family 2 Subfamily C Member 19 (CYP2C19) small molecule antagonists: luciferase reporter qHTS assay (AID 1671197). Further: nearly all actives have a fitted effect of over 65% in size. Further: potency means the concentration at half of the fitted maximal effect. The procedure, abridged: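 P450-Glo CYP2C19 system: enzyme-substrate mix with compound 10 min at room temperature, then NADPH regeneration solution, 1 h at 37C. Proluciferin-to-luciferin conversion detected by luminescence after 20 min with detection reagent; ketoconazole as positive control.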

In assay [11] the target is Cytochrome P450 3A4 (Homo sapiens) (UniProt P08684). Put plainly: Cytochrome P450 Family 3 Subfamily A Member 4 (CYP3A4) small molecule antagonists: luciferase reporter qHTS assay (AID 1671201). Further: nearly all actives have a fitted effect of over 50% in size. Further: potency means the concentration at half of the fitted maximal effect. The procedure, abridged:
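Room-temperature assay throughout: 10 min compound–enzyme/substrate preincubation, 1 h reaction after NADPH regeneration solution, 20 min detection. Luciferin formed from proluciferin substrate is quantified by luminescence.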

The target in assay [12] is Voltage-gated inwardly rectifying potassium channel KCNH2 (Homo sapiens) (UniProt Q12809). Kind of assay: Human Ether-a-go-go-Related Gene (hERG) channel small molecule antagonists: fluorescence cell-based qHTS assay (AID 1671200). Further: nearly all actives have a fitted effect of over 50% in size. Further: potency means the concentration at half of the fitted maximal effect. The method in brief:
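Cell line hERG-U2OS; dye FluxOR II, 1 h RT dark; Tl+ stimulus; ex 480/em 540 nm, read each second for 2 min.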
(Block of hERG is tested as a sign of cardiac risk.)

Assay [13] has as its target Nuclear receptor subfamily 1 group I member 2 (Rattus norvegicus) (UniProt Q9R1A7). Put plainly: Rat pregnane X receptor (rPXR) activation by small molecules, qHTS assay (AID 1346983). Further: on the % scale 0 is the no-effect control and ±100 the full control effect; nearly all actives have a fitted effect of over 20% in size. As to conditions: rPXR luciferase reporter cells, One-Glo luminescence, 24 h; max activation: hits give high values. The procedure, abridged: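 Cell-based rPXR luciferase reporter assay, 2,000 cells per well, rested 5hr at 37 C before compound addition in DMSO, then 24 hr at 37 C. One-Glo reagent was added and luminescence read after 30 min at room temperature.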

The target in assay [14] is Nuclear receptor subfamily 1 group I member 2 (Homo sapiens) (UniProt O75469). Kind of assay: Human pregnane X receptor (PXR) activation by small molecules, qHTS assay (AID 1346985). Further: on the % scale 0 is the no-effect control and ±100 the full control effect; nearly all actives have a fitted effect of over 40% in size. The method in brief: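 DPX-2 cells (HepG2 co-transfected with a PXR response element and a CYP3A4-promoter luciferase construct) were seeded at 2,000 per well, rested 5 hr at 37C, then exposed to DMSO-dissolved compounds for 24 hr. Activation was read as luciferase luminescence.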

The target is the same in assay [15]. Put plainly: CYP3A4 induction through human pregnane X receptor (PXR) by small molecules, qHTS assay (AID 1346984). Further: potency means the concentration at half of the fitted maximal effect; nearly all actives have a fitted effect of over 40% in size. The method in brief:
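DPX-2 HepG2 cells carrying a PXR response element and CYP3A4-promoter luciferase construct, treated with compounds 24 hr at 37C. Then P450-Glo CYP3A4 Luciferin-IPA substrate (3uM final) for 3 hr at 37C, One-Glo added, luminescence read.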

The nature of assay [16]: Caspase-3/7 induction in HepG2 cells by small molecules, qHTS assay (AID 1346978). Further: on the % scale 0 is the no-effect control and ±100 the full control effect; nearly all actives have a fitted effect of over 15% in size. The procedure, abridged: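 Wild-type HepG2 cells (2,000/well) were settled 5 h at 37 C, 5% CO2, then exposed to compounds in DMSO for 17 h. Caspase-3/7 activity was read by luminescence 30 min after adding Caspase-Glo 3/7 reagent at room temperature.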

Values without a mark were called inactive. Records with an inconclusive call do not appear. Activity calls are given as the source filed them. Unless noted, the call rests on the fitted dose curve; in most records, active means well fitted curve in the direction sought with a large enough effect in the repeat runs; inconclusive means weak or mixed curves; inactive means no such curve, though single readings can be large; an effect the other way counts as inactive or inconclusive.

Sequence of Cytochrome P450 3A4 (Homo sapiens) (P08684 whole entry, looked up): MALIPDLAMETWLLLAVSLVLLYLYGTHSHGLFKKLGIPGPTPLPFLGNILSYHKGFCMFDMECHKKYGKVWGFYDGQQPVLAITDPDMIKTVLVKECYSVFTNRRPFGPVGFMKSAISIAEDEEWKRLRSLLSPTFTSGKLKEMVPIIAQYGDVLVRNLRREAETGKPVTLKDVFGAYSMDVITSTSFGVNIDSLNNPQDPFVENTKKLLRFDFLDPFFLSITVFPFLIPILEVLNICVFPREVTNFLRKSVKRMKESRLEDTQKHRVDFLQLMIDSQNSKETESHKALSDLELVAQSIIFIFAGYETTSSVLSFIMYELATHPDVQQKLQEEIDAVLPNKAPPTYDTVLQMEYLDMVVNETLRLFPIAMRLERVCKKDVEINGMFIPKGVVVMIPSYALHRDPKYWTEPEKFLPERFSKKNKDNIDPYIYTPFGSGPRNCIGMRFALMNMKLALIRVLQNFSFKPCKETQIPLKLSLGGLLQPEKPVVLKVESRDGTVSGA
Sequence of Cytochrome P450 1A2 (Homo sapiens) (P05177 whole entry, looked up): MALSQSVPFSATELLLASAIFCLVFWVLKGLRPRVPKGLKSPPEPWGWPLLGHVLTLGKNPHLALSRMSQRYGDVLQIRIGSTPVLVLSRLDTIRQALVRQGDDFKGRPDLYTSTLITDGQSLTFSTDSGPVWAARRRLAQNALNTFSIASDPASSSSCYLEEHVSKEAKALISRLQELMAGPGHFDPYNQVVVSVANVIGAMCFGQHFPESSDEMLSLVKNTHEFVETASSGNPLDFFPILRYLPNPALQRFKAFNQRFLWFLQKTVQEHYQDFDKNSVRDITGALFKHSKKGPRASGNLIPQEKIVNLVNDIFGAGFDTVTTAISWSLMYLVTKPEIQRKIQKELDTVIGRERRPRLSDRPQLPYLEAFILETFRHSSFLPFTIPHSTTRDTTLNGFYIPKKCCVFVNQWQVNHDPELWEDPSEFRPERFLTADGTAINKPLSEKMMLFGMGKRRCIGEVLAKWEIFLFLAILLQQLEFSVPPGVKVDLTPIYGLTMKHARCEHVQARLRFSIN
Sequence of Voltage-gated inwardly rectifying potassium channel KCNH2 (Homo sapiens) (Q12809 whole entry, looked up): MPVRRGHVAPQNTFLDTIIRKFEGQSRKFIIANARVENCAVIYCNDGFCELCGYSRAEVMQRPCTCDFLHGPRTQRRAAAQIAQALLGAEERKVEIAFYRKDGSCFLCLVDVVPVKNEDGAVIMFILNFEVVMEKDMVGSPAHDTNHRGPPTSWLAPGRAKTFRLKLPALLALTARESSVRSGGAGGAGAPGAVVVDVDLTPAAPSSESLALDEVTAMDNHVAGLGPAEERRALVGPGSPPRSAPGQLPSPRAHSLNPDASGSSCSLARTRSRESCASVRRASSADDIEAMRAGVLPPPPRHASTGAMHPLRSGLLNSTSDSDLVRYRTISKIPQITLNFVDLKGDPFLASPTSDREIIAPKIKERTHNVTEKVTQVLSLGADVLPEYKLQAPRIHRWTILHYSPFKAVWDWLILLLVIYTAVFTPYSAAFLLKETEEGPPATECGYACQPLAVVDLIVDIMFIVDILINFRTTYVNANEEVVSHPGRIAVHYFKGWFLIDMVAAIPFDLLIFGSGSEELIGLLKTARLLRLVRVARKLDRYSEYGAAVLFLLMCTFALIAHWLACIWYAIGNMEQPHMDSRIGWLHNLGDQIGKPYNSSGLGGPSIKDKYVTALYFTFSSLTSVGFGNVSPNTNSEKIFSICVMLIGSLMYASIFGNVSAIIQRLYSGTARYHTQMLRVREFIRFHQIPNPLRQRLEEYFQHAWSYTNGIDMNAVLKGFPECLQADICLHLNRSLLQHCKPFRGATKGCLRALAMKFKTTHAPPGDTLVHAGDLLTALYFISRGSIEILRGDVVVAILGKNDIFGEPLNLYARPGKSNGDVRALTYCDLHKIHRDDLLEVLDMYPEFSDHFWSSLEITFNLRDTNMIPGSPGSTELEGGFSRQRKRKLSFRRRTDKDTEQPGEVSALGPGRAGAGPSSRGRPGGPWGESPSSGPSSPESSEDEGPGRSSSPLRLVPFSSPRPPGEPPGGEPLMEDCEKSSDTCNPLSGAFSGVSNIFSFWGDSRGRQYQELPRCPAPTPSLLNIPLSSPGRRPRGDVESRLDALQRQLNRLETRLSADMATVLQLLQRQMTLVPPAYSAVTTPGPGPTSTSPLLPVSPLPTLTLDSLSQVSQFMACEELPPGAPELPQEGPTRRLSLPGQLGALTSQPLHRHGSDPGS
Sequence of Nuclear receptor subfamily 1 group I member 2 (Homo sapiens) (O75469 whole entry, looked up): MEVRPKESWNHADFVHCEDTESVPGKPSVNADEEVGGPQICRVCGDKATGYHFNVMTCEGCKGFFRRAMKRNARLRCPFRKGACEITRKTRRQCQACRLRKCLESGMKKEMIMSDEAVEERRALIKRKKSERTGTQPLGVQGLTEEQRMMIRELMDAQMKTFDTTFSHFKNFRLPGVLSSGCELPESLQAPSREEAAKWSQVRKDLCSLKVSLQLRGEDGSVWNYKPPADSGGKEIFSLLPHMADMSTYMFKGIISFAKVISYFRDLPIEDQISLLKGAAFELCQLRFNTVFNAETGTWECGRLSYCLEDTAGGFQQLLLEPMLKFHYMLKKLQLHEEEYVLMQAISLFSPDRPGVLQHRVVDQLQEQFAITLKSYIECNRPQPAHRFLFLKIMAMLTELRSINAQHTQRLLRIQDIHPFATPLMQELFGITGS
Sequence of Cytochrome P450 2C19 (Homo sapiens) (P33261 whole entry, looked up): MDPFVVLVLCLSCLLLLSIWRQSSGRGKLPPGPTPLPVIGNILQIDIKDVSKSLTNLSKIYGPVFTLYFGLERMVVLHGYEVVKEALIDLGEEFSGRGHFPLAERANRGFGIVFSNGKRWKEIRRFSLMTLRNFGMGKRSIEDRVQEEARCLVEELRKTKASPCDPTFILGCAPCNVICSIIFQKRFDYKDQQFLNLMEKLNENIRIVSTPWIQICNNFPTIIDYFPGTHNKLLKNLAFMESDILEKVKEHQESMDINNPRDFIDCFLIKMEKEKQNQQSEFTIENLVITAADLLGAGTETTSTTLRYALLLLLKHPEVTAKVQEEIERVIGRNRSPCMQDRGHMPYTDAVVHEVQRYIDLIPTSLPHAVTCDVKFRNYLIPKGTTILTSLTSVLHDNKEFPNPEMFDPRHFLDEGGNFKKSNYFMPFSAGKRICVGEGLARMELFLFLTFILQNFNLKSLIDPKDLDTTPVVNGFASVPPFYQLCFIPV
Sequence of Thyrotropin-releasing hormone receptor (Homo sapiens) (P34981 whole entry, looked up): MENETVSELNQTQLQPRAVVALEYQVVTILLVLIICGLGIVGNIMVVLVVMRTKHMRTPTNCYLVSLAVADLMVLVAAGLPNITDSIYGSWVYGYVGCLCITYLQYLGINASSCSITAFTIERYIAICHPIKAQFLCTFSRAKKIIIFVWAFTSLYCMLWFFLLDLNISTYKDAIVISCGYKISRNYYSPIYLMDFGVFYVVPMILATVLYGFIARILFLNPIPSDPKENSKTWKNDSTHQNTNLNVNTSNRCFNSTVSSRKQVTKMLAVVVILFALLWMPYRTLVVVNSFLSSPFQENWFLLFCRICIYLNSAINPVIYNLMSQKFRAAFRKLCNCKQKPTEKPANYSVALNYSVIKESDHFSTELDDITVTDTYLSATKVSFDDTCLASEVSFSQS
Sequence of Cytochrome P450 2C9 (Homo sapiens) (P11712 whole entry, looked up): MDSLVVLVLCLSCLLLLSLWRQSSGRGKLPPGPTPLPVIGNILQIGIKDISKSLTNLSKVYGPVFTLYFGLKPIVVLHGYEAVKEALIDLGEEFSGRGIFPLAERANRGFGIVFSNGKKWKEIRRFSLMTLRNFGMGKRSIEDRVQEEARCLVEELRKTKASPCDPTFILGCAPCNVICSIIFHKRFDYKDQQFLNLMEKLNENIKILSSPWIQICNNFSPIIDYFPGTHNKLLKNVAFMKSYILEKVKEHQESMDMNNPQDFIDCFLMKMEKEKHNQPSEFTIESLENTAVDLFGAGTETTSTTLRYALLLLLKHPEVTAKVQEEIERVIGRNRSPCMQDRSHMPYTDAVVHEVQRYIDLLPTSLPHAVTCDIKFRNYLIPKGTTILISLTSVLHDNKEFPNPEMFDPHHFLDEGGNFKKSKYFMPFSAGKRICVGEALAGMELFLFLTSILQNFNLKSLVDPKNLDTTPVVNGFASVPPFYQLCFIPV
Sequence of Cytochrome P450 2D6 (Homo sapiens) (P10635 whole entry, looked up): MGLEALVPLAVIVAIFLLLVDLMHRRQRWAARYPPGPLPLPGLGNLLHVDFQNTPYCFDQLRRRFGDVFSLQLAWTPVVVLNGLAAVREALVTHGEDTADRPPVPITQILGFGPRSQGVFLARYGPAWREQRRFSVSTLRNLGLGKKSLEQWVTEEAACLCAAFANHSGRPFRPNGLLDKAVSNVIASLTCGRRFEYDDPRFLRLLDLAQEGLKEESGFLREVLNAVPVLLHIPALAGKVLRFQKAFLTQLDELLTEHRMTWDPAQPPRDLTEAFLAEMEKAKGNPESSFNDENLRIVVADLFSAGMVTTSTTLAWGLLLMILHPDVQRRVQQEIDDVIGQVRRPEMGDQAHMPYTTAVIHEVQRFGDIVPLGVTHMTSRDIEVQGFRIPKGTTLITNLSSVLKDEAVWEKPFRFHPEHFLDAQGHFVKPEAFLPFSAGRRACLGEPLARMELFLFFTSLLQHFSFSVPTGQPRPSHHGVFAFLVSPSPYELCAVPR
Sequence of Nuclear receptor subfamily 1 group I member 2 (Rattus norvegicus) (Q9R1A7 whole entry, looked up): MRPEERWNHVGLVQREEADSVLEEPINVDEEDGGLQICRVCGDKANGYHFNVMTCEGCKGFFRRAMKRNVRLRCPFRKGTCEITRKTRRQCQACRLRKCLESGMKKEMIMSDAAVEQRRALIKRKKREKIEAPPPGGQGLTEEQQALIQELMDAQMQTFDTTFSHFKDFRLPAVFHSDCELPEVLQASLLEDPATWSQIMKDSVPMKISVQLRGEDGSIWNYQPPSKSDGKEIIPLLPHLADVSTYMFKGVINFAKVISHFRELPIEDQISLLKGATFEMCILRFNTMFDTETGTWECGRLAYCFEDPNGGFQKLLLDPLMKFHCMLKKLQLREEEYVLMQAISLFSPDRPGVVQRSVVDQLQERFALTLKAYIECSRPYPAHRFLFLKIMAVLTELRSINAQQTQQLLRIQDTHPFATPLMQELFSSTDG

For the compound `CCCCC/C(=C\c1ccccc1)CO`, the Potency entry in [1], in assay [2], in [4] and in assay [5] was “inactive” in each case. Further, in [3], the result was inactive. Moreover, the values for the Potency in assay [6] and in assay [7] were 39.4 µM (active) and 3.94 µM (active), respectively.
As for `CCCCN(CCCC)C(=S)SSC(=S)N(CCCC)CCCC`, the Potency result in [1], in assay [2] and in [4] was “inactive” in each case. In addition, the Potency is 27 µM (active) in assay [8]; 30.3 µM (active) in [5]; 28 µM (active) in assay [9]; 17.7 µM (active) in assay [10]; 2.8 µM (active) in assay [6]; 35.2 µM (active) in assay [7]. In assay [11], the Potency was 5.58 µM (active). The compound was classed as inactive in assay [3].
On to `CCC(C)(O)CCC=C(C)C` (stereo not drawn), for which the Potency entry in assay [1], in assay [2], in [8], in [4], in [5] and in assay [9] was “inactive” each time. Also, the Potency entry in assay [6], in assay [7], in assay [12] and in [11] was “inactive” each time. The outcome in assay [3] was inactive.
Consider `CN1CCN(CCCN2c3ccccc3Sc3ccc(S(=O)(=O)N(C)C)cc32)CC1`, for which the Potency result in assay [1], in assay [14], in [10] and in assay [7] was “inactive” throughout. Also, the Potency in assay [2] is 26.6 µM (active); in [8], 26.6 µM (active); in assay [9] it was 15.5 µM (active); in assay [12], 5.35 µM (active). Also, the compound was classed as inactive in assay [3]. Moreover, in [13], the max activation was 4.5%.
For the compound `CNCCCC1c2ccccc2C=Cc2ccccc21`, the Potency entry in assay [1], in assay [10], in assay [6] and in assay [7] was “inactive” each time. The Potency in assay [2] was 29.8 µM (active); in [8], 26.6 µM (active); in assay [15], 3.55 µM (active); in assay [9], 4.9 µM (active). In addition, the call in assay [3] was inactive. Further, the max activation in [13] is -3.85%.
As for `Nc1ccc(S(=O)(=O)O)cc1`, the Potency entry in [1], in assay [2], in assay [8], in [4], in assay [5] and in assay [10] was “inactive” throughout. Besides, the Potency result in assay [6], in assay [7], in assay [12] and in [11] was “inactive” in each case.
Take `O=C(CCCCCCCCC#CI)Oc1ccccc1`: the Potency entry in assay [1], in assay [2], in [8], in assay [5], in [10] and in [12] was “inactive” in each case. Also, the Potency result in assay [11] is “inactive”. For the same compound, in assay [6], the Potency was 17.4 µM (active).
As for `O=c1[nH]c2ccc(S(=O)CCN3CCC(Cc4ccc(F)cc4)CC3)cc2o1` (stereo not drawn), the Potency entry in assay [1], in assay [16], in assay [5], in [6] and in assay [7] was “inactive” in each case. Moreover, the Potency was 54.5 µM (active) in [8], 35.6 µM (active) in assay [9], 56.4 µM (active) in [10] and 4.36 µM (active) in assay [12]. For the same compound, in [3], the compound was called inactive.
Turning to `CCCCC(CC)CNCC(CC)CCCC` (stereo not drawn), the Potency result in [1], in [2], in assay [8], in assay [4], in assay [5] and in assay [6] was “inactive” each time. The Potency result in assay [12] and in assay [11] was “inactive” in each case. Further, in [3], the result was inactive. Moreover, the Potency in assay [9] was 0.199 µM (active); in assay [10], 35.3 µM (active).
